# Data as given in PubChem BioAssay (NCATS).
# Records with an inconclusive call do not appear. Where a call stands in place of a potency, no number is given. Some compounds were tested as several samples or in several runs, with calls that do not always agree. Activity calls are given as the source filed them. Calls come from the whole dose curve; as a rule, active = well fitted inhibition curve with a large enough effect; inconclusive = small, poorly fitted or top-dose-only effect; inactive = flat fitted curve, though single readings scatter.
# How the values were obtained:
# Assay in all cases: qHTS profiling for inhibitors of Plasmodium falciparum proliferation (AID 504749); note: nearly all actives have a fitted effect of over 60% in size
# Settings in all cases: P. falciparum in erythrocytes, SYBR Green DNA, 72 h; series mostly up to 28.7 µM
# CP335 = tested on: CP335
# Summary of the method: (§1)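 Three-day growth assay of blood-stage parasites in erythrocytes (0.3% parasitemia, 2.5% hematocrit) at 37 C, 5% CO2, quantified by SYBR Green DNA staining after overnight detergent lysis.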
# DFO2036 = tested on: DFO2036
# Summary of the method: as §1
# DIV14 = tested on: DIV14
# Summary of the method: as §1
# DIV17 = tested on: DIV17
# Summary of the method: as §1
# DIV30 = tested on: DIV30
# Summary of the method: as §1
# Dd2 = tested on: Dd2
# Summary of the method: as §1
# ECU = tested on: ECU
# Summary of the method: as §1
# FAB9 = tested on: FAB9
# Summary of the method: as §1
# GB4 = tested on: GB4
# Summary of the method: as §1
# HB3 = tested on: HB3
# Summary of the method: as §1
# ICS = tested on: ICS
# Summary of the method: as §1
# JCK = tested on: JCK
# Summary of the method: as §1
# N140 = tested on: N140
# Summary of the method: as §1
# P93_24 = tested on: P93_24
# Summary of the method: as §1
# P94_40 = tested on: P94_40
# Summary of the method: as §1
# PAD = tested on: PAD
# Summary of the method: as §1
# PC15 = tested on: PC15
# Summary of the method: as §1
# PC26 = tested on: PC26
# Summary of the method: as §1
# PC49 = tested on: PC49
# Summary of the method: as §1
# SC27B = tested on: SC27B
# Summary of the method: as §1
# Potency is the fitted concentration of half-maximal effect.
Structure (SMILES),Potency (CP335),Potency (DFO2036),Potency (DIV14),Potency (DIV17),Potency (DIV30),Potency (Dd2),Potency (ECU),Potency (FAB9),Potency (GB4),Potency (HB3),Potency (ICS),Potency (JCK),Potency (N140),Potency (P93_24),Potency (P94_40),Potency (PAD),Potency (PC15),Potency (PC26),Potency (PC49),Potency (SC27B)
C#CC(C)(O)CC (configuration not stated),inactive,inactive,inactive,inactive,inactive,inactive,inactive,inactive,inactive,inactive,inactive,inactive,inactive,inactive,inactive,inactive,inactive,inactive,inactive,inactive
ClC=C(Cl)Cl,inactive,inactive,inactive,inactive,inactive,inactive,inactive,inactive,inactive,inactive,inactive,inactive,inactive,inactive,inactive,inactive,inactive,inactive,inactive,inactive
C=CCN(C1=NCCN1)c1c(Cl)cccc1Cl,inactive,inactive,inactive,inactive,inactive,inactive,inactive,inactive,inactive,inactive,inactive,inactive,inactive,inactive,inactive,inactive,inactive,inactive,inactive,inactive
CNC1(c2ccccc2Cl)CCCCC1=O (configuration not stated),inactive,inactive,9.53 µM (active) and inactive,13500 nM (active),inactive,–,inactive,inactive,12000 nM (active),inactive,inactive,inactive,inactive,inactive,inactive,–,inactive,inactive,inactive,inactive
S=C(S)N1CCNCC1,inactive,inactive,inactive,inactive,inactive,inactive,inactive,inactive,inactive,inactive,inactive,inactive,inactive,inactive,inactive,inactive,inactive,inactive,inactive,inactive
O=C1CCO1,inactive,inactive,inactive,inactive,inactive,inactive,inactive,inactive,inactive,inactive,inactive,inactive,inactive,inactive,inactive,inactive,–,inactive,inactive,inactive
CCC1(C)CC(=O)NC(=O)C1,inactive,inactive,inactive,inactive,inactive,inactive,inactive,inactive,inactive,inactive,inactive,inactive,inactive,inactive,inactive,inactive,inactive,inactive,inactive,inactive
C[N+]1(C)CCCCC1COC(=O)C(O)(c1ccccc1)c1ccccc1 (configuration not stated),inactive,inactive,inactive,inactive,inactive,inactive,inactive,inactive,inactive,inactive,inactive,inactive,inactive,–,–,inactive,inactive,inactive,inactive,inactive
C/C(=C\c1csc(C)n1)[C@@H]1C[C@@H]2O[C@]2(C)CCC[C@H](C)[C@H](O)[C@@H](C)C(=O)C(C)(C)[C@@H](O)CC(=O)O1,1.2 nM (active),3.2 nM (active),3.4 nM (active),3.4 nM (active),4.8 nM (active),1.3 nM (active),4.5 nM (active),–,1.9 nM (active),0.9 nM (active),1.8 nM (active),8.9 nM (active),4.5 nM (active),3.5 nM (active),2.8 nM (active),3.5 nM (active),–,3.4 nM (active),–,5 nM (active)
CC(=O)OO,inactive,inactive,inactive,inactive,inactive,inactive,inactive,inactive,inactive,inactive,inactive,inactive,inactive,inactive,inactive,inactive,inactive,inactive,inactive,inactive
CC(N)Cc1ccc(O)cc1 (configuration not stated),inactive,inactive,inactive,inactive,inactive,inactive,inactive,inactive,inactive,inactive,inactive,inactive,inactive,inactive,inactive,inactive,inactive,inactive,inactive,inactive
